PMC7819943, “Rice protein-binding microarrays: a tool to detect cis-acting elements near promoter regions in rice”
The full ranking holds about 68,000 sequences; the median of “fluorescence intensity (a.u.)” is about 9,100, and the highest 2% start at about 16,000. Only a selection was taken, and the highest values are over-represented in it overall.

biological target: OsWRKY34 (Oryza sativa, UniProt Q0JBA9 1-250); assay: protein-binding microarray (RPBM); PBS, 2% BSA, 51.3 ng/ul salmon testes DNA, 50 uM zinc acetate, 200 nM TF, 25 C, 1 h; high values mean tight binding; settings: protein: recombinant; tags: N-terminal polyhistidine and DsRed monomer fusion (pET32a); label: CyDye5-dUTP incorporated in the synthesized complementary strand; 3' TTTTT single-stranded linker to array surface; dsDNA, one strand shown
How it was run: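 An Axon 4000B scanner gave the binding signal as per-feature fluorescence intensity in arbitrary units. This followed washing of a custom Agilent array that had been incubated for 1 h at 25 °C with 200 nM protein in PBS, 2% BSA, salmon testes DNA and 50 µM zinc acetate. The proteins were transcription factors fused at the N-terminus to polyhistidine and DsRed, expressed in E. coli BL21-CodonPlus and purified on Ni–NTA.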

OsWRKY34, sequence (Q0JBA9 entry or part of it): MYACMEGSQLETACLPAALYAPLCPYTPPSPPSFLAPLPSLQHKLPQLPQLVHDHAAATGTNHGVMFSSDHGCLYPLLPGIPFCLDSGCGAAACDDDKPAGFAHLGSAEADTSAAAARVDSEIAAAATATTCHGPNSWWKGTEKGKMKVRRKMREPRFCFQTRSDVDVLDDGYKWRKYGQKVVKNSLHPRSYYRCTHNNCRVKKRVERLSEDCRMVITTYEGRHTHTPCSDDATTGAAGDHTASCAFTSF

Which binding signal does the source give for “GACCGCTTCACCCGCCCAATCAAAACCGTCCATCCATCCCCGGAGTCACCTAGTGCAG” here?
Its binding signal is 10300 fluorescence intensity (a.u.).

How did the binding signal turn out when “TTTTCTCTGTTTACTTTTTTTTTATTATTTTTTTGCGCCGCGGAGTCACCTAGTGCAG” was run?
The binding signal was 8240 fluorescence intensity (a.u.).

Which binding signal does the source give for “GCCACCTTTTGTTCCGCAACCGCAATGATTTCTTCTTCTTCGGAGTCACCTAGTGCAG” here?
The binding signal was 14800 fluorescence intensity (a.u.).

For “TTTTGCGCGGATGGCCCTTTACTTTTCCCCTCTTGTCCTCCGGAGTCACCTAGTGCAG”, which binding signal is on record?
Its binding signal is 10400 fluorescence intensity (a.u.).

With “GCTATGAGATTTATATATTTTTTTGTCCTGGGCTTCTTTTCGGAGTCACCTAGTGCAG” as the sequence, how does the binding signal read?
Its binding signal is 9510 fluorescence intensity (a.u.).

“CGTCGGTAGGGAGGAGGAGGAGGAGGAGGTGGTGGTGGTGCGGAGTCACCTAGTGCAG” was tested. Which binding signal did it give?
The binding signal was 12000 fluorescence intensity (a.u.).

With “TTTGACACCGTTGACTTTTTTAAACATGTTTAACTGTTCGCGGAGTCACCTAGTGCAG” as the sequence, how does the binding signal read?
The binding signal was 33900 fluorescence intensity (a.u.).

With “GACTGGGAGGATGAGGGGTGGGTGGGTGTGGCTGCTTCTGCGGAGTCACCTAGTGCAG” as the sequence, how does the binding signal read?
The binding signal was 19100 fluorescence intensity (a.u.).

For “GAGGGCAAGGGCGGCGGGTCTAACACAACACAATAAGAGTCGGAGTCACCTAGTGCAG”, which binding signal is on record?
Its binding signal is 9470 fluorescence intensity (a.u.).

“CCCGTCAACGCCACCTCACCGTTGACGTTGCCACTCTCTTCGGAGTCACCTAGTGCAG” was tested. Which binding signal did it give?
The binding signal was 16800 fluorescence intensity (a.u.).

How did the binding signal turn out when “TCATTATGGTGTTTCTTAATTGCTTTTTTCTTTTTATTATCGGAGTCACCTAGTGCAG” was run?
Its binding signal is 8300 fluorescence intensity (a.u.).

“AAGATTCTTCTCTTCGTCGACGACCCGGCCTCTCGCTCTCCGGAGTCACCTAGTGCAG” was tested. Which binding signal did it give?
The binding signal was 9630 fluorescence intensity (a.u.).

How did the binding signal turn out when “GCGGTGCAGGGCGGTGGCGGCGGCGGGTGGGGCGGTGGCGCGGAGTCACCTAGTGCAG” was run?
Its binding signal is 20900 fluorescence intensity (a.u.).

“CCTCACCCTATGCTCCTGTGTTTTGTAGTCTTTCGTAACACGGAGTCACCTAGTGCAG” was tested. Which binding signal did it give?
Its binding signal is 8220 fluorescence intensity (a.u.).

Which binding signal does the source give for “TGGGACTTTATTTGCACTGGTTTTGGGAGTTGAGGGACACCGGAGTCACCTAGTGCAG” here?
The binding signal was 8550 fluorescence intensity (a.u.).

With “TCAGTGTCGGCCGCGATGTCTTTGCAGCTTTGCTGGTTTTCGGAGTCACCTAGTGCAG” as the sequence, how does the binding signal read?
Its binding signal is 8090 fluorescence intensity (a.u.).

For “TGCTGCTACTACATGTGGTGTGGGTGGTATGGTAGGGCCCCGGAGTCACCTAGTGCAG”, which binding signal is on record?
Its binding signal is 9060 fluorescence intensity (a.u.).

Which binding signal does the source give for “CGTCCTTATATAATTGTTTTACTTGGTGATTTCATCTGGTCGGAGTCACCTAGTGCAG” here?
The binding signal was 64500 fluorescence intensity (a.u.).

For “GTATTTAATTAGCTCCTCGTCTTGTTCTGCTAAGCTACTACGGAGTCACCTAGTGCAG”, which binding signal is on record?
Its binding signal is 9460 fluorescence intensity (a.u.).

For “ACCCTAGCCACCCCGCGTCGCCCGCCTCGGCGCGCCCAAACGGAGTCACCTAGTGCAG”, which binding signal is on record?
Its binding signal is 9260 fluorescence intensity (a.u.).

Which binding signal does the source give for “GCCTGGCGCGCCTCTCCTGCTCTGTTGGACCGCCGCGCCCCGGAGTCACCTAGTGCAG” here?
The binding signal was 12000 fluorescence intensity (a.u.).

For “TGGGGTGGGTGCCCGGAGCTTTGATGCGCGTGGCCGCCGGCGGAGTCACCTAGTGCAG”, which binding signal is on record?
The binding signal was 12400 fluorescence intensity (a.u.).

With “TAACAGTATCATTTGATAGCACAATATAAGGTGTTTTGCTCGGAGTCACCTAGTGCAG” as the sequence, how does the binding signal read?
The binding signal was 28800 fluorescence intensity (a.u.).

How did the binding signal turn out when “TCGGTTTTTACTGCTTCCATCAGACGTCGGTCTGTTTTCGCGGAGTCACCTAGTGCAG” was run?
Its binding signal is 9470 fluorescence intensity (a.u.).

“AATCCCAAGCTAGGTGTTGACCATGGGTCAACAATCTCCCCGGAGTCACCTAGTGCAG” was tested. Which binding signal did it give?
Its binding signal is 9470 fluorescence intensity (a.u.).

How did the binding signal turn out when “ATCATTTAATTCCTGCGTTTTTCCTGCGATTCAATCAAACCGGAGTCACCTAGTGCAG” was run?
Its binding signal is 11300 fluorescence intensity (a.u.).

“TGTTATTGTCCTGTATCAGTCCCGTGCTGTTTTTCTCTTTCGGAGTCACCTAGTGCAG” was tested. Which binding signal did it give?
Its binding signal is 13000 fluorescence intensity (a.u.).

“GCCCGCTGCTATTCTCTCTCATCTTTTATCCTATTAAAATCGGAGTCACCTAGTGCAG” was tested. Which binding signal did it give?
Its binding signal is 13200 fluorescence intensity (a.u.).

For “ATCTTTGACGTCGTTGACTTTTAAAAAAATGTTTGACCGTCGGAGTCACCTAGTGCAG”, which binding signal is on record?
The binding signal was 22300 fluorescence intensity (a.u.).

How did the binding signal turn out when “TGGATCTGGTGTGTTAGTTTGGATTTGTGTTTGTCCTTTTCGGAGTCACCTAGTGCAG” was run?
Its binding signal is 12600 fluorescence intensity (a.u.).

With “ATACATTTATTCCTTCTTAGAGTCACTACTCTTCATTGAACGGAGTCACCTAGTGCAG” as the sequence, how does the binding signal read?
Its binding signal is 8060 fluorescence intensity (a.u.).

Which binding signal does the source give for “TTTTATAATATGTTATTGTAGCAGTTTTTGTGAGCTATTACGGAGTCACCTAGTGCAG” here?
The binding signal was 8100 fluorescence intensity (a.u.).

Which binding signal does the source give for “CCTTTCGTTTTATATTATAATTCGTTTTGACTTTTTTCTTCGGAGTCACCTAGTGCAG” here?
The binding signal was 10500 fluorescence intensity (a.u.).

How did the binding signal turn out when “TCCAGTTTTGGTCTGGGTGATGTGTCATGTTCTGATTGGCCGGAGTCACCTAGTGCAG” was run?
Its binding signal is 8180 fluorescence intensity (a.u.).

For “CTCCCGTCAGTTGACCGTGTGTTGACCGTTAATTCTCAAGCGGAGTCACCTAGTGCAG”, which binding signal is on record?
The binding signal was 17500 fluorescence intensity (a.u.).

How did the binding signal turn out when “CTTCTTTCTCAATATGTGATTTTCTTTCCTTAATCTCGTTCGGAGTCACCTAGTGCAG” was run?
The binding signal was 8680 fluorescence intensity (a.u.).

“ACTCACAGAAAGCGTCGGGGCGGGTCTGGGAGGGCTTGCGCGGAGTCACCTAGTGCAG” was tested. Which binding signal did it give?
Its binding signal is 9140 fluorescence intensity (a.u.).

How did the binding signal turn out when “TCGTTGATTTTTGACATGATGTTTGACCATTCTTATTATTCGGAGTCACCTAGTGCAG” was run?
Its binding signal is 9750 fluorescence intensity (a.u.).

Which binding signal does the source give for “TCTTTTTTCTCTTCTTCTTCTCCTCCATTCCATTCCATTTCGGAGTCACCTAGTGCAG” here?
The binding signal was 8930 fluorescence intensity (a.u.).

How did the binding signal turn out when “GCCTCCGCCGCCGCCGCCGCCCGCCGGCCATCTCCGTCGACGGAGTCACCTAGTGCAG” was run?
Its binding signal is 13900 fluorescence intensity (a.u.).

Which binding signal does the source give for “TGCGTCCCTCTTCCTTCATTCTCCTGACGCCTAGGGCCCACGGAGTCACCTAGTGCAG” here?
The binding signal was 8280 fluorescence intensity (a.u.).

For “TTTGCACACGGGTGACTCGTCTCTTTGTACTCACTCTCTCCGGAGTCACCTAGTGCAG”, which binding signal is on record?
Its binding signal is 9840 fluorescence intensity (a.u.).

For “GTTGACTTTTTTTAAAATATGTTTGACCGTTCATATTATTCGGAGTCACCTAGTGCAG”, which binding signal is on record?
The binding signal was 8770 fluorescence intensity (a.u.).

Which binding signal does the source give for “CGGCTCGCTCAACCATACCACCTTTTCAAATTCATTTTTCCGGAGTCACCTAGTGCAG” here?
The binding signal was 11600 fluorescence intensity (a.u.).

With “TCCATGCCATCTGCTGAACAGACCCATGCATCCTTCAACTCGGAGTCACCTAGTGCAG” as the sequence, how does the binding signal read?
Its binding signal is 8920 fluorescence intensity (a.u.).

With “CTTCTTCTATATCTGTAATCTTTCCTTATCTCCTCCCATGCGGAGTCACCTAGTGCAG” as the sequence, how does the binding signal read?
The binding signal was 8520 fluorescence intensity (a.u.).

With “ATTGGGTTCTTGGAGCTGTTGGATTGGGTTTTTTTGGGAGCGGAGTCACCTAGTGCAG” as the sequence, how does the binding signal read?
Its binding signal is 9180 fluorescence intensity (a.u.).

Which binding signal does the source give for “GATCTCATCCCGTCCCGTCATCTGCTTCCTCTCTCGGAACCGGAGTCACCTAGTGCAG” here?
Its binding signal is 16900 fluorescence intensity (a.u.).

How did the binding signal turn out when “AGGATCGAGGAATTCAGTTAAGCAAAAATATTTATACATGCGGAGTCACCTAGTGCAG” was run?
Its binding signal is 47600 fluorescence intensity (a.u.).

For “AGAGACTGGTGATGGACTTTACTCTTTTCTTCTCCAACACCGGAGTCACCTAGTGCAG”, which binding signal is on record?
The binding signal was 8330 fluorescence intensity (a.u.).

With “AGAGGGGACTGGGGAGGGGAGGGGCGGCGCTCGCTGGCTTCGGAGTCACCTAGTGCAG” as the sequence, how does the binding signal read?
The binding signal was 17500 fluorescence intensity (a.u.).

Which binding signal does the source give for “ACGCCGTTGACTTTTTAAAATATGTTTGACCGTTTATCTTCGGAGTCACCTAGTGCAG” here?
Its binding signal is 45700 fluorescence intensity (a.u.).

How did the binding signal turn out when “CTCCATCCGTTTTAAAATGTTTGACACCGTTGACTTTTTACGGAGTCACCTAGTGCAG” was run?
Its binding signal is 27300 fluorescence intensity (a.u.).

Which binding signal does the source give for “GACTTTTTTAAACATATTTGACCGTTCGTTTTATTCAAAACGGAGTCACCTAGTGCAG” here?
Its binding signal is 8190 fluorescence intensity (a.u.).
